# Assay results taken from publication PMC4552634, “A New Set of Chemical Starting Points with Plasmodium falciparum Transmission-Blocking Potential for Antimalarial Drug Discovery” (PLoS ONE, 2015).
# Read-outs that look alike come from different tables or passages of the source. Out of some 13,000 compounds screened, about 3,200 (25%) showed an effect of 50% or more. The list shows a part of the results.
# Test system: P. falciparum stage V gametocytes
# Set-up: BacTiter-Glo ATP luminescence viability of purified stage V gametocytes in 384-well plates, per cent inhibition versus DMSO
# Conditions: 48 h, 5 µM, inhibitor
SMILES,% Inhibition [%],% Inhibition (% Inhibition) [%]
O=C(Nc1cccc(F)c1)NC1CCN(c2ccnc3cc(Cl)ccc23)CC1 [TCMDC-133569],-8.116,–
Nc1nc2ccc(CN(C=O)c3ccc(C(=O)N[C@@H](CCC(=O)O)C(=O)O)cc3)cc2c(=O)[nH]1 [TCMDC-132048],3.734,–
CN(Cc1ccccc1)C(=O)CCNS(=O)(=O)c1cc(Br)cnc1N [TCMDC-125445],18.91,–
CCn1nc(C(=O)NC2CCOc3ccccc32)c2ccccc2c1=O (stereo not drawn) [TCMDC-124816],60.74,–
Cc1ccc(C(C)C)c(Oc2ccc3nc(N)nc(N)c3c2)c1 [TCMDC-135559],-10.97,–
CC(C)(C(=O)NCCC1CCN(CCCCCNC(=O)/C=C/c2ccc(Cl)c(Cl)c2)CC1)c1ccc(Cl)cc1 [TCMDC-140002],52.94,–
FC(F)(F)c1ccc2[nH]c(-c3ccc(-c4cccc(CNCCc5cccnc5)c4)s3)nc2c1.O=C(O)C(F)(F)F [TCMDC-132874],67.94,–
CCC[C@@H](C(=O)NCCc1cccc(OC)c1)N1C(=O)c2c(ccc(OC)c2OC)C1C(=O)Nc1c(C)cccc1C (stereo partly drawn) [TCMDC-141135],18.96,–
CN(Cc1ccc(C#N)cc1)C1CCN(c2cc(NC(=O)c3cccc(F)c3)ccn2)CC1 [TCMDC-134976],-19.78,–
CNCCCn1c(N(C)C)nc2cc(-n3cnc4cc(-c5ccc(Cl)cc5)sc4c3=O)ccc21 [TCMDC-138914],43.83,–
COc1ccc(C2(CNCC(O)c3cccc([N+](=O)[O-])c3)CCCCC2)cc1OC (stereo not drawn) [TCMDC-125753],32.79,–
CCCCCOc1ccc(C(O)C(CCC(CN2CCCCCC2)C(O)c2ccc(OCCCCC)cc2)CN2CCCCCC2)cc1 (stereo not drawn) [TCMDC-124174],105.7,–
CCOC(=O)C1=C(C)N=c2sc(=Cc3ccccc3O)c(=O)n2C1c1ccc(OC)c2ccccc12 (stereo not drawn) [TCMDC-124109],14.77,–
CN1CCN(c2ccc3nc(-c4ccc5nc(-c6ccc(O)cc6)[nH]c5c4)[nH]c3c2)CC1 [TCMDC-125507],11.14,–
COc1ccccc1N1CCN(c2cccc(F)c2C#N)CC1 [TCMDC-124862],-55.85,–
NC(=O)c1ccc(-c2ccc3ccnc(N)c3c2)cc1 [TCMDC-133429],50,–
NCCNC(=O)c1ccc(-c2cnc3[nH]cc(-c4ccc(C(N)=O)cc4)c3c2)cc1 [TCMDC-132359],74.46,–
O=[N+]([O-])c1cccc(-c2nc3cc(C4=NC5CCCCC5N4)ccc3[nH]2)c1 (stereo not drawn) [TCMDC-137221],5.96,–
O=C(NC1CCC(N2CCN(c3cccc4[nH]ccc34)CC2)CC1)c1cc2cccnc2[nH]1 (stereo not drawn) [TCMDC-134216],-40.15,–
CC(C)/C(=C(/F)CN1C(=O)C(NC(=O)c2cc3ccccc3[nH]2)C(=O)N(c2ccccc2)c2ccccc21)c1ccccc1 (stereo not drawn) [TCMDC-131897],34.22,–
O=C1Nc2cccc3c2C1(CCCCN1CCC(c2cc4ccncc4[nH]2)CC1)CCC3 (stereo not drawn) [TCMDC-141151],–,27.49
CN1CCN(CC(=O)Nc2cccc(-c3ccc(-c4nc5cc(C(F)(F)F)ccc5[nH]4)s3)c2)CC1 [TCMDC-136977],-5.014,–
CCNc1cc(C)nc(Nc2ccc(NC(=O)C3CCCC3)cc2)n1 [TCMDC-124980],-0.5513,–

SMILES,% Inhibition [%],% Inhibition (% Inhibition) [%]
O=C(NCCc1ccccc1)N(Cc1ccccc1-c1ccc(CNCCc2ccccc2)cc1)C1CCN(Cc2ccccc2)CC1 [TCMDC-140611],104.9,–
Cc1[nH]c(C)c(-c2ccc(-c3ccc(C(F)F)cc3)nc2)c(=O)c1Cl [TCMDC-132329],58.86,–
CS(=O)(=O)c1cccc(-c2ccc3oc(C(N)=O)c(NC(=O)c4cccs4)c3c2)c1 [TCMDC-138862],19.31,–
COc1cccc(C(=O)Nc2ccc(Nc3nc(C)cc(N(C)C)n3)cc2)c1 [TCMDC-124720],-4.624,–
COc1cc(NC(=O)/C=C/c2cc(F)cc(F)c2F)cc(OCCN2CCCCC2)c1 [TCMDC-140932],-50.87,–
CN1CCCc2ccc(NC(=O)Nc3ccc(Cl)c(Cl)c3)cc2C1 [TCMDC-133732],-5.496,–
CCN1CCC(N(Cc2ccc(-c3ccc(C(F)(F)F)cc3)cc2)C(=O)Cn2c(CCc3cccc(F)c3F)cc(=O)c3ccccc32)CC1 [TCMDC-141119],110.1,–
COC(=O)Nc1ccc(-c2ccc(C(=O)NC3CCN(C[C@H](O)c4ccnc5ccc(OC)cc45)CC3)cc2)c(C)c1 [TCMDC-141170],-22.09,–
CC(O)C(C)(CO)NCc1ccc2c3c(cccc13)-c1ccccc1-2 (stereo not drawn) [TCMDC-138117],15.45,–
O=C(NC1CCC(CN2CCC(c3c[nH]c4ccccc34)CC2)CC1)c1ccc(-c2cc(C(F)(F)F)ccc2Cl)o1 (stereo not drawn) [TCMDC-140350],-5.918,–
Cn1cnc2c(Nc3ccncc3)nc(-c3ccc4c(c3)OCO4)nc21 [TCMDC-141274],36.93,–
Cc1ccc(S(=O)(=O)NC2CCN(c3ccnc4cc(Cl)ccc34)C2)cc1 (stereo not drawn) [TCMDC-133652],11.61,–
CC(C)CNCc1ccc(-c2cccc(CN(C(=O)NC3CCCCC3)C3CCN(Cc4ccccc4)CC3)c2)cc1 [TCMDC-140628],92.69,–
CCN(CC)CCN(CCN(CC)CC)c1ccc2c(c1)Sc1c(Cl)ccc(Cl)c1S2 [TCMDC-137934],63.92,–
CCn1c(Sc2ccc(C#N)c([N+](=O)[O-])c2)nnc1-c1cc(OC)cc(OC)c1 [TCMDC-135587],21.42,–
Fc1cccc(COc2ccc(Nc3ncnc4sc(C#CCNC5CCCC5)cc34)cc2Cl)c1 [TCMDC-138786],-17.57,–
CN1CCN(c2ccc(Nc3ncc([N+](=O)[O-])c(Nc4ccccc4O)n3)cc2)CC1 [TCMDC-141372],99.51,–
COc1cc(Nc2nccc(NCC(O)c3ccc(C(F)(F)F)cc3)n2)cc(OC)c1OC (stereo not drawn) [TCMDC-136589],-6.814,–
CN1CCN(c2nsc3ccc(-c4ccc(NC(=O)Nc5ccccc5)cc4)cc23)CC1 [TCMDC-133437],50.88,–
CC(C)(CC1CCCCC1)NC(=O)[C@H](CC1CCCCC1)Nc1ccc(C#N)c2ccccc12 [TCMDC-136632],-68.15,–
COc1ccc(C(=O)NCC(C)(C)c2nc(-c3ccc(Cl)c(O)c3)c(-c3ccncc3)[nH]2)cc1OCCN(C(C)C)C(C)C [TCMDC-140736],2.982,–
O=C(Nc1cccc(F)c1)c1ccc(C(=O)NC2CCN(CC3CCCCC3)C2)cc1 (stereo not drawn) [TCMDC-136741],0.01446,–
CCCc1cc2c3c(N)nc(N)nc3ccc2n1C(CC)CC [TCMDC-137312],13.64,–

SMILES,% Inhibition [%],% Inhibition (% Inhibition) [%]
CCCC1N=C(N)N=C(N)N1c1cccc(C(F)(F)F)c1 (stereo not drawn) [TCMDC-131298],-25.37,–
O=C1Nc2cccc3c2C1(CCCCN1CCC(c2cc4ccncc4[nH]2)CC1)CCC3 (stereo not drawn) [TCMDC-141221],–,84.1
C=C[C@H]1CN2CC[C@H]1C[C@H]2[C@H](O)c1ccnc2ccc(OC)cc12 [TCMDC-123939],–,23.69
COc1cc(NC(=O)Nc2ccc(Br)cc2C(=O)Nc2ccc(Br)cc2)cc(OC)c1OC [TCMDC-139733],85.99,–
CSc1nnc2n(Cc3ccccc3)c(=O)c3c(n12)-c1ccccc1CC31CCCCC1 [TCMDC-125076],-1.112,–
O=[N+]([O-])c1cc(/C=N/Nc2nc3ccccc3[nH]2)ccc1O [TCMDC-139076],6.997,–
Cc1cccc(CN2CCCN(Cc3ccc(C(=O)Nc4ccc(Cl)cc4)cc3)CC2)c1 [TCMDC-136407],32.89,–
COc1cccc(-c2cnc(N)c(-c3nc4ccc(C(F)(F)F)cc4[nH]3)c2)c1 [TCMDC-138790],13.24,–
COc1ccc(-c2cc(C(=O)N[C@@H](CC3CCCCC3)C(=O)NCCN3CCCCC3)ccc2O)cc1 [TCMDC-140805],23,–
O=C(Nc1ccc2c(c1)CNCC2)c1ccc(-c2ccc(Cl)cc2)cc1 [TCMDC-141479],71.62,–
COC(=O)c1cccc(CNCc2ccc(-c3ccc(-c4nc5cc(F)ccc5[nH]4)cc3)cc2)c1.O=C(O)C(F)(F)F [TCMDC-132953],44.17,–
CCc1ccnc2c(N3CCCC3=O)cc(C(=O)N[C@@H](Cc3ccccc3)[C@H](O)CNC3CCOCC3)cc12 [TCMDC-135882],-3.363,–
CN(Cc1ccc(-c2ccc(C(F)(F)F)cc2)cc1)C(=O)Cn1c(CCc2cccc(F)c2F)cc(=O)c2ccc(OCC3CCCN3C)cc21 (stereo not drawn) [TCMDC-141405],117.2,–
Cc1nc(-c2cccc(C(=O)NC3CCC(CCN4CCc5ccc(-c6cccnc6)cc5CC4)CC3)c2)no1 (stereo not drawn) [TCMDC-140228],-46.69,–
CC[C@H]1CN2CC[C@@H]1C[C@H]2[C@H](O)c1cc(-c2ccc(F)cc2)nc2ccc(O)cc12 [TCMDC-141378],55.28,–
Cc1cccc(Nc2nc(N)c3ccccc3n2)c1.Cl [TCMDC-123639],-2.53,–
O=C(O)C(F)(F)F.c1cc(CN2CCN(c3ccncc3)CC2)cc(-c2ccc(-c3nc4ccccc4[nH]3)s2)c1 [TCMDC-132909],11.83,–
CN(C)CCCNCc1ccc(-c2ccc(F)c(Cl)c2)o1 [TCMDC-125238],41.34,–
Cc1cc(NN=Cc2ccccn2)c2cc(F)ccc2n1 [TCMDC-142020],16.37,–
Cn1nc(-c2ccc(S(=O)(=O)N3CCC(CN4CCC(c5c[nH]c6ccccc56)CC4)CC3)s2)cc1C(F)(F)F [TCMDC-140171],114.8,–
O=C(Cc1ccc[n+]([O-])c1)Nc1cccc(-c2cccc(-c3nc4cc(C(F)(F)F)ccc4[nH]3)c2)c1 [TCMDC-136990],-75.57,–
CN1CCC(Oc2cc(NC(=O)Nc3ccc(-c4ccncc4)c(Cl)c3)ccc2Cl)CC1 [TCMDC-139205],28.36,–
Oc1cccc(CCNCCCCCCNCCc2ccc(Cl)cc2)c1 [TCMDC-131285],116.7,–
